Structures are written as SMILES. Results filed as inconclusive are left out. Entries that show only a call come without a potency. Calls of active or inactive are those of the source. Calls follow the shape of the dose curve; as a rule, active = well fitted curve in the direction sought with a large enough effect; inconclusive = small, poorly fitted or top-dose-only effect, or another doubt; inactive = no such curve, though single readings can be large; an effect the other way counts as inactive or inconclusive.

Sequence of Rap guanine nucleotide exchange factor 3 (Homo sapiens) (O95398 whole entry, looked up): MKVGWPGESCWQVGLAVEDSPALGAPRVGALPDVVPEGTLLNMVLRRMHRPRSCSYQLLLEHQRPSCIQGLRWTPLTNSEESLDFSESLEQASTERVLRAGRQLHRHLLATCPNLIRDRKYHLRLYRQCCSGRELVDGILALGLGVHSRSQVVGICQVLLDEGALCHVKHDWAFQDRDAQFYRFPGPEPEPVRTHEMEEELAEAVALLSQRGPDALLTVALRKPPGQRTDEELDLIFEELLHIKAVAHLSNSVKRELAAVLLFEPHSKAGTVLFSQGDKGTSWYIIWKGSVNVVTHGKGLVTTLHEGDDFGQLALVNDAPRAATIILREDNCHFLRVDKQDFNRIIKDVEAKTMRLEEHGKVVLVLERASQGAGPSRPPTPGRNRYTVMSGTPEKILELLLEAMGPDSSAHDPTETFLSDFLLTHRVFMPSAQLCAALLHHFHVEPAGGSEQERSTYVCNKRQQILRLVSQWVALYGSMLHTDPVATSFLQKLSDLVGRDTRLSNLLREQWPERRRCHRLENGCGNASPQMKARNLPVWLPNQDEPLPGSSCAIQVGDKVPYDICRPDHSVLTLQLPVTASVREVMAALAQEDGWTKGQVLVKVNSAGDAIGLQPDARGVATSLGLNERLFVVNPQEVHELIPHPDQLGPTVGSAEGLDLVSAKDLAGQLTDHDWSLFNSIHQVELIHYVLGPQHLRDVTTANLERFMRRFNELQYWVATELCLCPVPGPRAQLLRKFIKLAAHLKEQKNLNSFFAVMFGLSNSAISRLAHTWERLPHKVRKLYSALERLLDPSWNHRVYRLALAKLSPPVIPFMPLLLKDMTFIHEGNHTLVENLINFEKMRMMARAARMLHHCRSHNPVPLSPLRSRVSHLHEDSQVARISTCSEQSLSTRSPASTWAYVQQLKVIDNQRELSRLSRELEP

The target in the first test is Cytochrome P450 3A4 (Homo sapiens) (UniProt P08684). As to the kind of experiment: qHTS Assay for Activators of Cytochrome P450 3A4 (AID 885). Also: nearly all actives have a fitted effect of over 65% in size. The note with it: recombinant CYP3A4, Luciferin-PPXE luminescence, 60 min; series mostly up to 57.1 µM. In a few lines: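 Using 20nM recombinant human CYP3A4 in potassium phosphate (200mM), substrate Luciferin-PPXE at 25uM, luminescent luciferin detection followed a 60-min RT NADPH reaction; data scaled to 57 uM ketoconazole.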
Sequence of Cytochrome P450 3A4 (Homo sapiens) (P08684 whole entry, looked up): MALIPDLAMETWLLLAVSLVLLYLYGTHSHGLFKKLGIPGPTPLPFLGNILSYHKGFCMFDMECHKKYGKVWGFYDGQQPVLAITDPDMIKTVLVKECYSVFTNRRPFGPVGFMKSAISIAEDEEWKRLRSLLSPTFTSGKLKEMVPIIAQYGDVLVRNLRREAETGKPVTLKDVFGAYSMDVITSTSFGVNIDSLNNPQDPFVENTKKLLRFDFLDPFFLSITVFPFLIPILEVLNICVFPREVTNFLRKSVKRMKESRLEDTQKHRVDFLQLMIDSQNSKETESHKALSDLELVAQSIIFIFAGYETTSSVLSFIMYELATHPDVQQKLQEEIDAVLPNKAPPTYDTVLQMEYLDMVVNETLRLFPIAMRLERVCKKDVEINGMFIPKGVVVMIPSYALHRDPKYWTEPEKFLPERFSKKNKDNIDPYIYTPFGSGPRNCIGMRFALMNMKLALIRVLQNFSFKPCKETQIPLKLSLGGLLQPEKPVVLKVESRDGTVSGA
For orientation: qHTS replaces the single test concentration by a dilution series.
As to `CC(=O)Oc1c2c(c3c(c1CC=C(C)C)O[C@@]14C(=CC5CC1C(C)(C)OC4(C/C=C(\C)C(=O)O)C5=O)C3=O)OC(C)(CCC=C(C)C)C=C2` (some centres not stated), the result was inactive. Same read-out and setting: next, `COc1ccc(C2OCC3(COC(C)=O)C(C)C=C(C)C2C3C)cc1` (configuration not stated): “inactive”; `COc1cc(C)c2c(=O)cc(-c3ccccc3)oc2c1`: “inactive”.

In a further test the target is Rap guanine nucleotide exchange factor 3 (Homo sapiens) (UniProt O95398). Kind of test: Confirmatory qHTS for antagonist of cAMP-regulated guanine nucleotide exchange factor 3 (EPAC1) (AID 1645880). Also: nearly all actives have a fitted effect of over 55% in size. Also: potency is read from the fitted curve at half-maximal effect. Conditions: EPAC1 Rap1B-BODIPY-GDP exchange, fluorescence; activity, negative = inhibition: at 115 µM (top of the series). In a few lines:
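Released BODIPY-GDP fluoresces less than Rap1-bound BODIPY-GDP; the signal is followed at 480/540 nm at 5-min intervals over 30 min, after 5 min at room temperature. Reactions contain 100 nM EPAC1, 250 nM RAP1B-BODIPY-GDP and 50 uM GDP; results are normalized to ATA and DMSO.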
In the case of `COC(=O)C1=C(C)N(c2ccc(OC)cc2)C(C)=C(C(=O)OC)C1c1ccccc1`, the Potency result is “inactive”.

`COc1ccc(C(=S)N2CCOCC2)cc1OC(=O)c1ccccc1Cl`: the Potency entry is “inactive”. The same measure, in the same setting: next, `CCOC(=O)C1(Cc2ccccc2)C(=O)Nc2ccccc21` (configuration not stated): “inactive”; `O=C(CCn1c(=O)oc2ccccc21)N(Cc1ccccc1)c1ccccc1`: “inactive”.

For the molecule `COc1ccc(OC)c(/C=C/c2ccnc3ccccc23)c1`, the Potency entry is “inactive”.

On to `CN(C)c1ccc2nc3c(=O)[nH]c(=O)nc-3n(CC(O)C(O)C(O)CO)c2c1` (configuration not stated), for which the Potency entry was “inactive”.

As to `COc1ncc2nc(-c3ccccc3)c(=O)n(Cc3cccs3)c2n1`, the Potency result was “inactive”.

Regarding `Cc1nnc(N2CCC(C(=O)NC3CCCCC3)CC2)c2nn(-c3ccccc3)c(C)c12`, the Potency result is “inactive”.

With `Oc1ccc2ccccc2c1-c1sc(Nc2ccccc2)n[n+]1-c1ccc(F)cc1`, the Potency is 19 µM (active).

With `Cc1ccccc1-c1ccc2ncnc(N3CCOCC3)c2c1`, the Potency result was “inactive”.

For `CN(C)c1ccc(/C=C/c2c3c(nc4ccccc24)CCCC3)cc1`, the Potency result was “inactive”. Same read-out and setting: under `O=C1C=C(c2ccccc2)C(c2ccccc2)C1` (configuration not stated) stands “inactive”. Regarding `COc1ccc2c(c1)CCC1(C)CC(=O)C(Br)=C21` (configuration not stated), the Potency entry was “inactive”. On the same count and under the same terms, under `O=C(O)/C(CC(=O)c1ccc(Cl)cc1)=N/Nc1ccc([N+](=O)[O-])cc1[N+](=O)[O-]` stands 75.7 µM (active).
